Experimental data taken from PubChem BioAssay (NCI).
About 83,000 compounds went through this panel and 20% of them were active in at least one assay; those are over-represented in the sample as a whole.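 The endpoint reported here, percent growth, reads 100 for growth as untreated, 0 for no net growth and -100 for all cells dead.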 A number with no mark means an inactive call. The source made the active and inactive calls. How the source made its calls: active means growth percent below 10; inactive means the rest.

Assays:
Assay in all cases: NCI-60 one-dose screen, 48 h (100 = growth as untreated, 0 = no growth, -100 = all killed)
Settings in all cases: 10 µM unless noted
K-562 leukemia = system: K-562 leukemia
MALME-3M melanoma = system: MALME-3M melanoma
MDA-MB-231 breast = system: MDA-MB-231 breast
RXF 393 renal = system: RXF 393 renal
SF-268 CNS = system: SF-268 CNS
SF-295 CNS = system: SF-295 CNS
SF-539 CNS = system: SF-539 CNS
UACC-257 melanoma = system: UACC-257 melanoma
M14 melanoma = system: M14 melanoma
HCT-15 colon = system: HCT-15 colon
HT29 colon = system: HT29 colon
SNB-75 CNS = system: SNB-75 CNS
SNB-19 CNS = system: SNB-19 CNS
U251 CNS = system: U251 CNS
PC-3 prostate = system: PC-3 prostate
SK-MEL-5 melanoma = system: SK-MEL-5 melanoma
UACC-62 melanoma = system: UACC-62 melanoma
LOX IMVI melanoma = system: LOX IMVI melanoma
SK-MEL-28 melanoma = system: SK-MEL-28 melanoma
SK-MEL-2 melanoma = system: SK-MEL-2 melanoma

Row | Compound | growth (K-562 leukemia) | growth (MALME-3M melanoma) | growth (MDA-MB-231 breast) | growth (RXF 393 renal) | growth (SF-268 CNS) | growth (SF-295 CNS) | growth (SF-539 CNS) | growth (UACC-257 melanoma) | growth (M14 melanoma) | growth (HCT-15 colon) | growth (HT29 colon) | growth (SNB-75 CNS) | growth (SNB-19 CNS) | growth (U251 CNS) | growth (PC-3 prostate) | growth (SK-MEL-5 melanoma) | growth (UACC-62 melanoma) | growth (LOX IMVI melanoma) | growth (SK-MEL-28 melanoma) | growth (SK-MEL-2 melanoma)
1 | Clc1ccc(-c2cn3cc(Cc4ccc(Cl)c(Cl)c4)sc3n2)cc1 | 34.7% | 86.3% | 72.7% | 104% | 86.2% | 35.8% | 83.8% | 52.3% | 20.2% | 60.7% | 90.5% | 70.7% | 88.9% | 93.7% | 81.6% | 38.2% | 18.2% | 53.1% | 71% | 113%
2 | Cc1cccc2sc(/N=C(\N)C(Br)Br)nc12 | 4.43% (active) | -53.6% (active) | 6.18% (active) | -22.5% (active) | 72.4% | 29% | 8.75% (active) | 67.8% | 32.6% | -36.5% (active) | -30.4% (active) | 7.62% (active) | 46.8% | 9.02% (active) | 40.8% | 51.4% | 22% | -86% (active) | 38.4% | 5.61% (active)
3 | COc1ccc(-c2nc3ccc(-c4nnc(SCC(=O)Nc5ccc(C(C)=O)cc5)o4)cc3[nH]2)cc1 | 85.6% | 87.8% | 94.7% | 122% | 104% | 97.5% | 81.6% | 124% | 91.9% | 100% | 116% | 92.6% | 119% | 104% | 104% | 93.5% | 96% | 108% | 112% | 134%
4 | OC1CCc2c(-c3ccc4ncnc(N5CCc6cc(F)c(Cl)cc65)c4c3)cncc21 (stereo not given) | 60.9% | 64.5% | 40.2% | 8.06% (active) | 43.3% | 54% | 53.7% | 89.4% | 74.4% | 41.1% | 65.6% | 31.7% | 57.2% | 69.6% | 41.3% | 54% | 43.5% | 54% | 73.6% | 46.7%
5 | O=C(CCN1C(=O)/C(=C/c2ccccc2F)SC1=S)N1CCOCC1 | 32.2% | 74.1% | 71% | 41.2% | 101% | 97.8% | 87.8% | 89.8% | 80.5% | 45.5% | 87.1% | 94% | 99% | 94.4% | 108% | 96.9% | 82.7% | -34.1% (active) | 85.1% | 113%
6 | COc1cc(OC)c(C2SCC(=O)N2Nc2ncnc3ccccc23)cc1OC (stereo not given) | 105% | 96.2% | 98.8% | 124% | 107% | 102% | 95.3% | 108% | 107% | 103% | 113% | 101% | 99.4% | 105% | 107% | 102% | 97.6% | 117% | 104% | 123%
7 | Nc1cc(-c2c[nH]c3ccc(Cl)cc23)nc2cc(-c3c[nH]c4ccc(Cl)cc34)nn12 | 4.93% (active) | 90.6% | 49.3% | 75% | 54% | 33.6% | 65.5% | 83.9% | 48.6% | 11.1% | 0.992% (active) | 71.9% | 70.5% | 9.85% (active) | 36.4% | 70.9% | 70.4% | -5.92% (active) | 80.8% | 71.6%
8 | COc1cc2nc(-c3ccc(C)cc3)cc(OCCCNCC3CCCO3)c2cc1OC (stereo not given) | 43.6% | 50% | 59.1% | 59.6% | 79.7% | 59.9% | 73.7% | 17.8% | 14.3% | 38% | 21.3% | 80.7% | 92.1% | 66.7% | 66.3% | 77.7% | 96.6% | -32.2% (active) | 68.1% | 112%
9 | O=C(CCN1C(=O)/C(=C/c2ccccc2)SC1=S)N1CCOCC1 | 43.1% | 72.9% | 75.9% | 77.1% | 97.7% | 98.1% | 91.8% | 91.4% | 76.8% | 53.7% | 102% | 92.1% | 101% | 99.9% | 111% | 99.5% | 78.8% | 0.309% (active) | 85.6% | 112%
10 | Clc1ccc2oc3c(NCCCN4CCOCC4)c4ccccc4nc3c2c1 | 1.61% (active) | 24.1% | 25.2% | 13.9% | 38.1% | 17.4% | 19.9% | 50.5% | 31.8% | 3.77% (active) | 14% | 24.7% | 35.9% | 23% | 40.7% | 44.2% | 40% | -53.1% (active) | 36.9% | 56.8%
11 | Cc1nc(-c2cc3ccccc3oc2=O)ccc1C(=O)/C=C/c1ccc(N2CCOCC2)cc1 | 38% | 57.5% | 54.3% | 89.6% | 75.3% | 66% | 45.2% | 89% | 45.6% | 54.5% | 80.4% | 58.9% | 79.9% | 89.8% | 86.6% | 71.5% | 52.1% | 31.3% | 72.8% | 91.4%
12 | CC(C)(C)Nc1nc2c(OCCc3ccccc3)cccn2c1-c1ccc(O)cc1 | 17.4% | 62.5% | 79.6% | 21.2% | 91.3% | 36% | 72.9% | 97.9% | 63.1% | 2.12% (active) | 14.8% | 124% | 68.3% | 53.1% | 28.8% | 50.6% | 70.4% | 34.9% | 66% | 85.1%
13 | N#Cc1nc(-c2ccccc2)oc1S(=O)(=O)N1CCN(CCc2ccccn2)CC1 | 6.82% (active) | -66.9% (active) | 38.9% | -54.7% (active) | 109% | 99.2% | 68.7% | 77% | 15.2% | -27.2% (active) | -5.82% (active) | 87.2% | 97.7% | 88% | 86% | 97.6% | 83.6% | -79.2% (active) | 43.6% | 108%
14 | Clc1ccc2c(NCCCN3CCOCC3)c3oc4ccccc4c3nc2c1 | 13.2% | 40.6% | 33.8% | 29.1% | 48.6% | 31.3% | 26.5% | 87.4% | 42.7% | 21.6% | 25.6% | 52.4% | 54.1% | 34.5% | 48.6% | 79.7% | 66.6% | 17.3% | 70.6% | 81.3%
15 | CN(C)CCCOc1c2ccc(Cl)cc2nc2c1oc1ccccc12 | 0.751% (active) | -81.2% (active) | -7.6% (active) | -66% (active) | -9.41% (active) | -19.2% (active) | -58.9% (active) | -18.5% (active) | -84.2% (active) | -21.6% (active) | -45.5% (active) | -18.6% (active) | 5.62% (active) | 4.05% (active) | 5.27% (active) | -97.9% (active) | -73.8% (active) | -84.8% (active) | -76.4% (active) | -87.6% (active)
